Experimental data published in PubChem BioAssay (NCI).
The panel holds about 83,000 compounds, 20% with a hit somewhere; the sample as a whole holds those more often.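 Values shown are percent growth following 48 h exposure of cells in 96-well plates to a single concentration of compound; below 10 was considered active.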 Unmarked numbers belong to inactive results. The source made the active and inactive calls.

How the values were obtained:
Assay in all cases: NCI-60 one-dose screen, 48 h (100 = growth as untreated, 0 = no growth, -100 = all killed)
Settings in all cases: 10 µM unless noted
HCT-15 colon = test system: HCT-15 colon
HT29 colon = test system: HT29 colon
SNB-75 CNS = test system: SNB-75 CNS
SNB-19 CNS = test system: SNB-19 CNS
U251 CNS = test system: U251 CNS
PC-3 prostate = test system: PC-3 prostate
SK-MEL-5 melanoma = test system: SK-MEL-5 melanoma
UACC-62 melanoma = test system: UACC-62 melanoma
LOX IMVI melanoma = test system: LOX IMVI melanoma
SK-MEL-28 melanoma = test system: SK-MEL-28 melanoma
SK-MEL-2 melanoma = test system: SK-MEL-2 melanoma
EKVX NSCLC = test system: EKVX NSCLC
SN12C renal = test system: SN12C renal
UO-31 renal = test system: UO-31 renal
TK-10 renal = test system: TK-10 renal
A498 renal = test system: A498 renal
CCRF-CEM leukemia = test system: CCRF-CEM leukemia
MOLT-4 leukemia = test system: MOLT-4 leukemia

SMILES	growth (HCT-15 colon)	growth (HT29 colon)	growth (SNB-75 CNS)	growth (SNB-19 CNS)	growth (U251 CNS)	growth (PC-3 prostate)	growth (SK-MEL-5 melanoma)	growth (UACC-62 melanoma)	growth (LOX IMVI melanoma)	growth (SK-MEL-28 melanoma)	growth (SK-MEL-2 melanoma)	growth (EKVX NSCLC)	growth (SN12C renal)	growth (UO-31 renal)	growth (TK-10 renal)	growth (A498 renal)	growth (CCRF-CEM leukemia)	growth (MOLT-4 leukemia)
Cc1c(C(C)(C)C)cc(C(C)(C)C)c2c1CN(C)CO2	108%	105%	102%	112%	109%	110%	127%	114%	106%	102%	96.7%	105%	107%	97%	102%	106%	93.7%	109%
O=C1OC(=O)C2C3CC(c4ccccc43)C12 (stereo unspecified)	94.5%	112%	89.4%	107%	97.4%	92.1%	112%	105%	103%	116%	125%	99.3%	113%	76.2%	123%	110%	98.8%	104%
COc1ccc(-n2c(-c3ccc(NC(=O)CCCl)cc3)nnc2-c2cc(OC)c(OC)c(OC)c2)cc1	41.1%	18.9%	90.9%	52%	34.4%	49.8%	48.2%	48.1%	57.1%	27.8%	48.3%	51.2%	72.3%	43.8%	70.2%	65.4%	16.8%	6.29% (active)
COc1ccc(-c2ccc(NC(=O)Nc3cccc(C(F)(F)F)c3)c(C)n2)cc1	40.9%	47.7%	77.6%	67.8%	50.2%	24.4%	41.6%	63.9%	47.7%	69.3%	75.9%	41.4%	68%	55.1%	76.7%	52.1%	42.9%	33.7%
COc1ccc(-c2nnc(SCC(=O)Nc3ccc(C(=O)/C=C/c4ccc(OC)c(OC)c4)cc3)o2)cc1	74.8%	87.1%	87.5%	89.6%	66.9%	79.8%	75.9%	82.9%	77.1%	99.5%	94.1%	90%	92.3%	73.8%	95.9%	103%	77.7%	68.1%
COc1ccc(-c2nnc(SCC(=O)Nc3ccc(C(=O)/C=C/c4ccc(Cl)cc4)cc3)o2)cc1OC	81.3%	89.8%	71.4%	84.6%	88.5%	84.6%	56.7%	62.7%	79%	82.2%	72%	80.2%	47.8%	72.3%	52.8%	88.7%	65.1%	41.1%
CCNc1ncnc2n[nH]nc12	98.4%	100%	94.8%	96.4%	95.3%	82.3%	98.7%	99.3%	102%	107%	104%	94.7%	102%	98.4%	91.9%	102%	87.5%	100%
Cc1ccc2[nH]c3nc4cccnc4c(C)c3c2c1	88.1%	92.6%	77.6%	79%	75.7%	92.7%	95.2%	100%	89.7%	119%	119%	9.94% (active)	88.4%	62.8%	38.7%	92.7%	85.9%	81.9%
Cc1ncc(CO)c(C(=O)O)c1O	105%	89.1%	93.4%	107%	98.8%	88.5%	103%	97%	102%	102%	89.7%	101%	97.6%	84.8%	81.2%	99.5%	121%	82.5%
C#C[C@@]1(O)[C@@H](CO)O[C@@H](n2cc(Br)c3c(Cl)ccnc32)[C@@H]1O	8.13% (active)	12.2%	35.9%	37.1%	70.9%	-25.7% (active)	73.7%	68%	-34% (active)	98.9%	68.7%	58.7%	23.7%	45.2%	63.3%	-20% (active)	12.8%	1.9% (active)
COc1ccc(/C(Cl)=N/N=C(\Cl)c2cc(OC)c(OC)c(OC)c2)cc1OC(C)=O	100%	79.2%	78.7%	92.3%	89.6%	74.8%	94.8%	93.9%	96.7%	110%	92.3%	111%	96.1%	65.5%	81.1%	90.2%	94.4%	82.4%
COc1cc(Cn2cc3c(c2)-c2onc(CO)c2CC3)cc(OC)c1OC	89%	104%	82%	94.5%	97.6%	88.7%	83.3%	80.3%	94.7%	93.7%	90.2%	90.3%	94.3%	68.4%	96.4%	97.5%	91.3%	95.8%
C=C1C(=O)O[C@H]2[C@H]1CC/C(COC(=O)n1ccnc1C)=C\CC[C@@]1(C)O[C@@H]21	93.6%	95.4%	93.2%	95.3%	95.1%	97.2%	106%	98.6%	95%	100%	86.8%	98.4%	103%	83.1%	94.3%	105%	70.4%	79.8%
COc1cc(-c2nc(N)n(CC(=O)Nc3ccc(/C(C)=N\O)cc3)n2)cc(OC)c1OC	101%	86.4%	74.1%	99.9%	85.8%	76.7%	97.9%	83.6%	99.6%	94.2%	92.1%	106%	96%	79.5%	90.9%	89.8%	84.5%	91.6%
CC(=O)Cc1cccnc1	107%	106%	104%	98.8%	98.6%	94.3%	101%	95.6%	99.9%	113%	116%	105%	98.9%	89.8%	95.5%	85.4%	88.5%	93.7%
COc1ccc2c(c1)O/C(=C/c1ccc(OCC(=O)Nc3ccc(S(N)(=O)=O)cc3)cc1)C2=O	93.7%	102%	89.8%	92.1%	97.7%	91%	94.3%	88%	101%	108%	97.7%	97.5%	98.1%	85.6%	115%	91.5%	94.6%	88.3%
Cc1ccc(/C=C2/C(=O)Nc3cc(Cl)c(-c4csc(N)n4)cc32)cc1	63.1%	47.7%	52.4%	55.2%	63.6%	56.8%	40.8%	50.7%	58.7%	82.7%	49.3%	62.1%	81%	67.4%	115%	79.3%	43.5%	51.3%
